The full ranking holds about 33,000 sequences; the median of “E-score (-0.5 to 0.5)” is about -0.0059, and the highest 2% start at about 0.26. Many of the other results were omitted from the sample, so the highest values are more common in it than they were.
Biological target: T1, Cin5 (UniProt P40917)
T1 sequence: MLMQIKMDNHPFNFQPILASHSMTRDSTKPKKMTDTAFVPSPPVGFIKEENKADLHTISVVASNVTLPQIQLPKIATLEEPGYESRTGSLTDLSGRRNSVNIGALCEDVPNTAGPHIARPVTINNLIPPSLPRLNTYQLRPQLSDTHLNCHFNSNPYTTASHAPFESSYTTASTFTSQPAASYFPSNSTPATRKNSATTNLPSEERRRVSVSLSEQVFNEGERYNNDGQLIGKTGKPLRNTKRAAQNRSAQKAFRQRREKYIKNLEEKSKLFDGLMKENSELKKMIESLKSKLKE
Test: PBM E-score (8-mer binding enrichment) (E-score (-0.5 to 0.5)); higher = stronger / more preferred TF binding
Details: protein concentration: 100 nM; construct: GST-full length
In short: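 The E-score, a modified Wilcoxon-Mann-Whitney statistic, was computed by the Universal PBM Analysis Suite for every ungapped eight-base word pooled with its reverse complement. Scans behind it were normalised with masliner after bound GST-tagged yeast transcription factors were detected with fluorescent anti-GST. The proteins, at about 100-200 nM, had been applied to universal all-10-mer Agilent arrays made double-stranded by primer extension.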

Sequence	PBM E-score
AGACTTAA	-0.139
CGAGCTCG	0.0762
AATGCAAG	0.00342
CGTAGGTA	-0.0204
ATTAATCC	0.18
ATATGAAC	0.132
TGGGGTAA	0.0776
TATATAGA	0.238
ATAGGCAA	0.157
AAGCAGAT	0.128
GTTATAAA	0.198
CACTGAAC	0.0413
ATAAATAA	0.321
ACAACCGT	-0.172
ACAGGCTA	-0.0671
CCTAATCG	0.155
CGGTAAGC	0.114
AGTATTAG	0.275
ATTATTTG	0.206
CACTATCG	0.0597
CGCTTACA	0.315
ATATAACG	0.273
AGTATAAC	-0.129
ACCGGGAC	-0.0537

Sequence	PBM E-score
CTAAGTAA	0.0623
GCATCGGC	-0.125
TTAAGCAA	0.0545
ACTAATCG	0.355
ACCGCTCG	-0.0731
ACTAAGCG	0.149
AGGCTTAG	0.0724
CGAAAGAC	1e-05
ATACATAC	0.0724
CTCTTGGC	-0.112
AGCATCTA	0.00891
AGCGAGCC	-0.0601
ACCGGTAC	-0.217
CCCGAGTA	0.15
CGCAACTC	0.103
CTTATATC	0.232
TAGTAAAA	0.137
ACTATATC	0.214
AGCCTTAG	-0.197
AATAATCC	0.0532
AATTACAT	0.322
ATGTAATA	0.361
CAAATTAA	0.191
ATATATAT	0.146

Sequence	PBM E-score
ACATATTA	0.266
TATAAATA	0.283
CTCGACCC	-0.157
ACTATCTA	0.148
ACTACCAG	-0.086
GTAATCGA	0.275
CATGGATC	-0.00694
ACTTACAC	-0.04
CCATCATC	0.0863
CAGGAGCG	-0.0881
GCGTTAAC	0.00491
CACGCGAC	-0.0294
CACGAAGA	0.132
AATACTGT	0.258
CCGGGGCC	-0.242
CCGCGTGC	-0.0723
AAACATGT	0.261
AAGGGAGT	-0.285
TAATATTA	0.368
CATAATCC	0.265
ATATCGAA	0.221
AGTCGAGG	-0.168
CGCATCGA	0.182
CATAAAGA	0.104

Sequence	PBM E-score
ATCCCGCG	0.258
ATGGAACA	-0.0505
ATATGCGG	0.148
CGAATGAA	0.0154
GATATTGA	0.0812
CCTATTAC	0.0787
CTTAGCTC	-0.106
GACAGCTC	-0.237
GTGCCGTA	0.0613
AAAGACGA	0.036
ATACTACA	0.285
GAGAACAC	0.047
CCCGATAA	-0.0584
CTAATCGA	0.202
ATACGTAG	0.116
AAATAACA	0.171
ATAATCAC	0.233
ATAAGAAT	0.224
TTCCTAAA	-0.157
AGTGCCGC	-0.124
AGTGATTA	0.275
ACATGGCT	-0.0786
